Experimental data taken from the supplement of paper PMC10849652.
Of roughly 7,900 targets only a part is listed; those with a hit were picked by preference. About 0.6% of all pairs of compound and target were hits. A number with no mark means an inactive call.

The targets below were run with COC1=CC=C(C=C1)CN2C=CC3=C2C=C(C=C3)C(=O)NO (assay: log2 fold change, soluble protein after heating vs DMSO (PISA); higher = thermal stabilisation; K562 cells, 10 uM, 30 min; active = over 0.2 and 3.5 SD of the protein, either way, in both replicates (recomputed)).
Method in brief: (§1)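 Soluble protein was defined as the supernatant after 21,000xg for 90 min. It came from K562 cells at 2×10^6 cells/mL given 10 μM compound for 30 min, heated in aliquots for 3 min across 48°C-58°C, pooled, and extracted in PBS with 0.5% NP-40 at 4°C, and was quantified by TMTpro 16plex LC-MS/MS with equalised channel sums. Thermal stability against control samples, from duplicates, is reported as log2 fold change.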

Sequence of UniProt O14526 (O14526 whole entry, looked up): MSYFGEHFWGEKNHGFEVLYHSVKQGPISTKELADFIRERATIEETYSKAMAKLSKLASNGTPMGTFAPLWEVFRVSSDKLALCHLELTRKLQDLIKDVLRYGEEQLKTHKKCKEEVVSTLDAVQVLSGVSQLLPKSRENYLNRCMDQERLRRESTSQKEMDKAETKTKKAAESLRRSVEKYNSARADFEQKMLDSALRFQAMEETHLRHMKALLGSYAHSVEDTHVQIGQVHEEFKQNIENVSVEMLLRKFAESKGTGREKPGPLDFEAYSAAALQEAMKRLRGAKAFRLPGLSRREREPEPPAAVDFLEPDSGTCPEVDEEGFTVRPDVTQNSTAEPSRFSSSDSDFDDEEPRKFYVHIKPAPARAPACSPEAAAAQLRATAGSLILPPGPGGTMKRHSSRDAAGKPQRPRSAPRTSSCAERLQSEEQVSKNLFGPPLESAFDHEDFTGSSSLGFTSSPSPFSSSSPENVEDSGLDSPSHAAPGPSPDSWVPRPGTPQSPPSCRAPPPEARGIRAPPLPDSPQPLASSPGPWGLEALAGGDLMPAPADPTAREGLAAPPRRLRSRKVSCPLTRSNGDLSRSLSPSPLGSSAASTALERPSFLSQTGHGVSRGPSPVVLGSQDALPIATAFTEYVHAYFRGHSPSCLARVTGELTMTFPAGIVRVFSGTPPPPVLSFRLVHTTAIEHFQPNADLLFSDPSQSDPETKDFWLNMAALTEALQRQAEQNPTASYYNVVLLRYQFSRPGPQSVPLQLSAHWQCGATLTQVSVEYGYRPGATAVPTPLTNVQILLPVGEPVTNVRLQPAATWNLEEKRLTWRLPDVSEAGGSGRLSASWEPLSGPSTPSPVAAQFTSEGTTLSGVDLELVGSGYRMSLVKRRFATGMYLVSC
Sequence of UniProt P22087 (P22087 whole entry, looked up): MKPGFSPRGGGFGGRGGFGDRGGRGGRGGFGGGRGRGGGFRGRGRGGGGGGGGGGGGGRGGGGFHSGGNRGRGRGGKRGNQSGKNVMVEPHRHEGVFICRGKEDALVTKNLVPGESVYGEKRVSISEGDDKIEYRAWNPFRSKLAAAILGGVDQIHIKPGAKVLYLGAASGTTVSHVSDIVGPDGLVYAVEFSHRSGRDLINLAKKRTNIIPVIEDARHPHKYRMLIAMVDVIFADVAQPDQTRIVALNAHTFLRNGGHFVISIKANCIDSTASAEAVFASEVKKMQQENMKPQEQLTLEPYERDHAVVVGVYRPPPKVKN
Sequence of UniProt P15586 (P15586 whole entry, looked up): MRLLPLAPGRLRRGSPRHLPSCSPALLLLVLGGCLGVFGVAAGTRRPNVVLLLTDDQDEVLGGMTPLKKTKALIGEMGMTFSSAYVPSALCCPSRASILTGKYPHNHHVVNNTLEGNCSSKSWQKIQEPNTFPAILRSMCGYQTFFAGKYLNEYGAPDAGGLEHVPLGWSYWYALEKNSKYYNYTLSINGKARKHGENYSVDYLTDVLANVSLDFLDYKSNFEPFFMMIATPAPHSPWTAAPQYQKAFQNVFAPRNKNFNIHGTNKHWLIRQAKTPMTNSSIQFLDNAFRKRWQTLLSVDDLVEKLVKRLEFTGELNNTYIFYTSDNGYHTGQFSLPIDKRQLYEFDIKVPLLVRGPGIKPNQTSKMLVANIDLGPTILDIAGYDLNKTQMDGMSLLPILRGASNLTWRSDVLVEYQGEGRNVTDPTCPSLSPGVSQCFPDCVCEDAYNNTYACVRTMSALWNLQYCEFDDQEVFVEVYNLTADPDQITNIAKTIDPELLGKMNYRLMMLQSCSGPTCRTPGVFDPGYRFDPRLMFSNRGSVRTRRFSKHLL
Sequence of UniProt Q9NZC3 (Q9NZC3 whole entry, looked up): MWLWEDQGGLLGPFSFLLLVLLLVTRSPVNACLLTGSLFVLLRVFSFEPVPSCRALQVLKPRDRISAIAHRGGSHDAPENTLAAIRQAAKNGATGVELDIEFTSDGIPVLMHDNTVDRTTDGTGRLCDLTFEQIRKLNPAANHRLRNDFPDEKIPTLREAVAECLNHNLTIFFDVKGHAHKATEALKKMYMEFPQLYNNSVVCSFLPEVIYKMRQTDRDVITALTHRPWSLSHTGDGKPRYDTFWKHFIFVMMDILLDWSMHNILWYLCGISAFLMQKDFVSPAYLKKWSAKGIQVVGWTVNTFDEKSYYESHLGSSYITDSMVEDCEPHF
Sequence of UniProt Q6P3S6 (Q6P3S6 whole entry, looked up): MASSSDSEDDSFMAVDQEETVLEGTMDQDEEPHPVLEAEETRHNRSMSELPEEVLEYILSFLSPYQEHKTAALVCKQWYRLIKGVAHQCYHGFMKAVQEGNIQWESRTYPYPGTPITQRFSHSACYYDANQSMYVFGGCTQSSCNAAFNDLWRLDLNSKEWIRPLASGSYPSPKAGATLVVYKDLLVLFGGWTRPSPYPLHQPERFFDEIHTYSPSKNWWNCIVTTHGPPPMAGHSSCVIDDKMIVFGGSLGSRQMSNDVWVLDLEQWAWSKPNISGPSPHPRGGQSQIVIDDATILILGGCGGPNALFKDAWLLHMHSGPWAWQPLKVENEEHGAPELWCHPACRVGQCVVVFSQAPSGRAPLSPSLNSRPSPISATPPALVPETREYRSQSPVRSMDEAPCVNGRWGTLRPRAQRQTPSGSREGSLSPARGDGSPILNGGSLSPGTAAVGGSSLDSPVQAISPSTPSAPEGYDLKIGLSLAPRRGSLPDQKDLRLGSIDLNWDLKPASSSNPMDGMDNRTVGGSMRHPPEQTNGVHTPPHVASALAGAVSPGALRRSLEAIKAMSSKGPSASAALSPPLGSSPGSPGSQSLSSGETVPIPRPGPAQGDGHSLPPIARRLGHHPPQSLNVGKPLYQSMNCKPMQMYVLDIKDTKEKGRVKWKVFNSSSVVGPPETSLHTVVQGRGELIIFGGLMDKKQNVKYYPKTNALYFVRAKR
Sequence of UniProt Q92522 (Q92522 whole entry, looked up): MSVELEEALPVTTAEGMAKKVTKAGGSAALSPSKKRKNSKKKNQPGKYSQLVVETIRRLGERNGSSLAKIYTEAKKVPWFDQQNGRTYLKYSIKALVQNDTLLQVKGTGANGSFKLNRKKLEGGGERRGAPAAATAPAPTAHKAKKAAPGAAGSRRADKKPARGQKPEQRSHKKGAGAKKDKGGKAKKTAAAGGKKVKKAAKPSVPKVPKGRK
Sequence of UniProt Q4ZG55 (Q4ZG55 whole entry, looked up): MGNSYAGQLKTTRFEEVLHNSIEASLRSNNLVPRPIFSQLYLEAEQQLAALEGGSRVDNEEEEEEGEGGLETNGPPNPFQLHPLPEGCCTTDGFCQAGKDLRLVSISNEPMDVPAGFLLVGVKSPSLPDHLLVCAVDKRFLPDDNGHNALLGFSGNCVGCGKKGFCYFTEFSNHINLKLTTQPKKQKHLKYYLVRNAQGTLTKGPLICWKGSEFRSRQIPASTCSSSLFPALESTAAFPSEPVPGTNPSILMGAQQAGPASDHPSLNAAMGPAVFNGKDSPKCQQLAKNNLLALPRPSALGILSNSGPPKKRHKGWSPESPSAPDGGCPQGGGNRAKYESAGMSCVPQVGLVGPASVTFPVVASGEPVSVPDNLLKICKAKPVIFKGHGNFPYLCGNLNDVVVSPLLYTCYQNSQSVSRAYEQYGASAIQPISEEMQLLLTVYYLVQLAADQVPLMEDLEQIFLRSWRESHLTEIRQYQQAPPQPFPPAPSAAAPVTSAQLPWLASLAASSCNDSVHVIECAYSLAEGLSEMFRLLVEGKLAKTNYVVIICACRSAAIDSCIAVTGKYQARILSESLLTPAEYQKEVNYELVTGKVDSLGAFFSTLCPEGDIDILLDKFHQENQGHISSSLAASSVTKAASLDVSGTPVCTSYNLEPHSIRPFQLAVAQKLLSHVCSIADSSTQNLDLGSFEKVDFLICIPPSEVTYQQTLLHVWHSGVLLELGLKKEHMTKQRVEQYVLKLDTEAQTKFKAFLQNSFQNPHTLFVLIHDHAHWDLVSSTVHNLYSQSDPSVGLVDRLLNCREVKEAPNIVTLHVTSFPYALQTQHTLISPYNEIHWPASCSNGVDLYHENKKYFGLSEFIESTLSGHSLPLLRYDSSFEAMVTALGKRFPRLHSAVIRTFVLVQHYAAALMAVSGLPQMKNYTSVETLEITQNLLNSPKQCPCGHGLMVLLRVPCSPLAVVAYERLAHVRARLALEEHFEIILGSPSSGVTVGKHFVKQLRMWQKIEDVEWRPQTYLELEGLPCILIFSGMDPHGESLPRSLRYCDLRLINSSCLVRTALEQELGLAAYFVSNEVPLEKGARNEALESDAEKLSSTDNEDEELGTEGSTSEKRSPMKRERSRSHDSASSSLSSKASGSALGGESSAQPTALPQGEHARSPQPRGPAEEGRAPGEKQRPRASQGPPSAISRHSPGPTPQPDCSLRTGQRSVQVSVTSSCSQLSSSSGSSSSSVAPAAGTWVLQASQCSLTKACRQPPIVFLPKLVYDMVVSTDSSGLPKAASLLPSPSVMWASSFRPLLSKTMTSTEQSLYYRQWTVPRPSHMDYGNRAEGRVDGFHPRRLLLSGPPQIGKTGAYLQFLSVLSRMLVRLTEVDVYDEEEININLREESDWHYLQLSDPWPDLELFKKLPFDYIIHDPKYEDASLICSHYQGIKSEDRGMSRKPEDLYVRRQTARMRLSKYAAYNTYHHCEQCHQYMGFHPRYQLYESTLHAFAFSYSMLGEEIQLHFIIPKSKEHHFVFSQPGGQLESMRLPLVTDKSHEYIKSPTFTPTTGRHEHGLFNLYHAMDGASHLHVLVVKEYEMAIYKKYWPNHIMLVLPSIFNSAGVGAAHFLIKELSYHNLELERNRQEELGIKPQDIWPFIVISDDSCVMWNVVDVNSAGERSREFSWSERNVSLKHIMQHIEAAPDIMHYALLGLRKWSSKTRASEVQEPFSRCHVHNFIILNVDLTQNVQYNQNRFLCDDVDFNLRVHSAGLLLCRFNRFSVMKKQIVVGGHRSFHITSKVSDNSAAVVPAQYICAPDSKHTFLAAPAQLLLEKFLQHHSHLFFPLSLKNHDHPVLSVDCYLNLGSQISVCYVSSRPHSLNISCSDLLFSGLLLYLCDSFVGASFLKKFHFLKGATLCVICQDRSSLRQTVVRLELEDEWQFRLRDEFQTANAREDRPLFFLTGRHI
Sequence of UniProt P63218 (P63218 whole entry, looked up): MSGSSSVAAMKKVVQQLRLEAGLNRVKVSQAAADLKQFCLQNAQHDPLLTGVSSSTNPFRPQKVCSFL

| Target | log2 fold change |
| --- | --- |
| IGF2BP2 (UniProt Q9Y6M1) | -0.111 |
| GBA2 (UniProt Q9HCG7) | -0.064 |
| HADHA (UniProt P40939) | 0.267 |
| GCSH (UniProt P23434) | -0.086 |
| HEATR5B (UniProt Q9P2D3) | -0.006 |
| GBF1 (UniProt Q92538) | -0.005 |
| GOLPH3 (UniProt Q9H4A6) | 0.011 |
| GYS1 (UniProt P13807) | -0.045 |
| GNS (UniProt P15586) | -0.014 |
| FIS1 (UniProt Q9Y3D6) | -0.016 |
| HMGB3 (UniProt O15347) | 0.037 |
| HHEX (UniProt Q03014) | 0.178 |
| GSR (UniProt P00390) | 0.023 |
| GLUD2 (UniProt P49448) | -0.041 |
| FBL (UniProt P22087) | -0.154 |
| FCHO1 (UniProt O14526) | 0.061 |
| HTATIP2 isoform 3 (UniProt Q9BUP3) | -0.003 |

| Target | log2 fold change |
| --- | --- |
| GNG5 (UniProt P63218) | 0.082 |
| HDAC6 (UniProt Q9UBN7) | 0.676 (active) |
| HNRNPUL1 (UniProt Q9BUJ2) | 0.033 |
| FHOD1 (UniProt Q9Y613) | -0.044 |
| H1FX (UniProt Q92522) | -0.116 |
| FOXK1 (UniProt P85037) | -0.002 |
| GDE1 (UniProt Q9NZC3) | 0.046 |
| GGA2 (UniProt Q9UJY4) | 0.012 |
| GREB1 (UniProt Q4ZG55) | 0.448 |
| HDHD2 (UniProt Q9H0R4) | 0.048 |
| IFITM3 (UniProt Q01628) | 0.055 |
| FBXO42 (UniProt Q6P3S6) | -0.037 |
| GNPAT (UniProt O15228) | 0.008 |
| HNRNPK isoform 2 (UniProt P61978) | 0.008 |
| GATD1 (UniProt Q8NB37) | -0.104 |
| GCC2 (UniProt Q8IWJ2) | -0.037 |
| IGF2 isoform 3 (UniProt P01344) | 0.041 |

Each target was assayed with CON(C)C(=O)N1N=C(c2cc(F)ccc2F)S[C@@]1(CCCN)c1ccccc1 [filanesib] in the same assay as above.
Method in brief: as §1

| Target | log2 fold change |
| --- | --- |
| IGF2BP2 (UniProt Q9Y6M1) | 0.301 |
| GBA2 (UniProt Q9HCG7) | 0.117 |
| HADHA (UniProt P40939) | 0.082 |
| GCSH (UniProt P23434) | -0.029 |
| HEATR5B (UniProt Q9P2D3) | -0.005 |
| GBF1 (UniProt Q92538) | 0.038 |
| GOLPH3 (UniProt Q9H4A6) | -0.03 |
| GYS1 (UniProt P13807) | 0.045 |
| GNS (UniProt P15586) | -0.041 |
| FIS1 (UniProt Q9Y3D6) | -0.008 |
| HMGB3 (UniProt O15347) | -0.001 |
| HHEX (UniProt Q03014) | -0.007 |
| GSR (UniProt P00390) | -0.065 |
| GLUD2 (UniProt P49448) | -0.032 |
| FBL (UniProt P22087) | 0.664 |
| FCHO1 (UniProt O14526) | 0.055 |
| HTATIP2 isoform 3 (UniProt Q9BUP3) | -0.091 |

| Target | log2 fold change |
| --- | --- |
| GNG5 (UniProt P63218) | 0.086 |
| HDAC6 (UniProt Q9UBN7) | 0.006 |
| HNRNPUL1 (UniProt Q9BUJ2) | 0.047 |
| FHOD1 (UniProt Q9Y613) | 0.084 |
| H1FX (UniProt Q92522) | 0.112 |
| FOXK1 (UniProt P85037) | 0.361 |
| GDE1 (UniProt Q9NZC3) | -0.102 |
| GGA2 (UniProt Q9UJY4) | -0.09 |
| GREB1 (UniProt Q4ZG55) | 0.074 |
| HDHD2 (UniProt Q9H0R4) | -0.097 |
| IFITM3 (UniProt Q01628) | 0.008 |
| FBXO42 (UniProt Q6P3S6) | 0.011 |
| GNPAT (UniProt O15228) | -0.054 |
| HNRNPK isoform 2 (UniProt P61978) | -0.001 |
| GATD1 (UniProt Q8NB37) | 0.022 |
| GCC2 (UniProt Q8IWJ2) | 0.137 |

Each target was assayed with CO[C@H]1C[C@@H]2CC[C@@H](C)[C@@](O)(O2)C(=O)C(=O)N2CCCC[C@H]2C(=O)O[C@H]([C@H](C)C[C@@H]2CC[C@H](n3cnnn3)[C@H](OC)C2)CC(=O)[C@H](C)/C=C(\C)[C@@H](O)[C@@H](OC)C(=O)[C@H](C)C[C@H](C)/C=C/C=C/C=C/1C [zotarolimus] in the same assay as above.
Method in brief: as §1

| Target | log2 fold change |
| --- | --- |
| IGF2BP2 (UniProt Q9Y6M1) | 0.104 |
| GBA2 (UniProt Q9HCG7) | 0.087 |
| HADHA (UniProt P40939) | 0.081 |
| GCSH (UniProt P23434) | 0.014 |
| HEATR5B (UniProt Q9P2D3) | -0.071 |
| GBF1 (UniProt Q92538) | 0.008 |
| GOLPH3 (UniProt Q9H4A6) | 0.048 |
| GYS1 (UniProt P13807) | 0.124 |
| GNS (UniProt P15586) | -0.05 |
| FIS1 (UniProt Q9Y3D6) | 0.153 |
| HMGB3 (UniProt O15347) | 0.012 |
| HHEX (UniProt Q03014) | -0.102 |
| GSR (UniProt P00390) | -0.039 |
| GLUD2 (UniProt P49448) | 0.123 |
| FBL (UniProt P22087) | 0.034 |
| FCHO1 (UniProt O14526) | 0.068 |
| HTATIP2 isoform 3 (UniProt Q9BUP3) | 0.364 (active) |

| Target | log2 fold change |
| --- | --- |
| GNG5 (UniProt P63218) | -0.016 |
| HDAC6 (UniProt Q9UBN7) | 0.008 |
| HNRNPUL1 (UniProt Q9BUJ2) | -0.043 |
| FHOD1 (UniProt Q9Y613) | 0.095 |
| H1FX (UniProt Q92522) | 0.049 |
| FOXK1 (UniProt P85037) | 1 (active) |
| GDE1 (UniProt Q9NZC3) | 0.043 |
| GGA2 (UniProt Q9UJY4) | 0.069 |
| GREB1 (UniProt Q4ZG55) | 0.07 |
| HDHD2 (UniProt Q9H0R4) | -0.027 |
| IFITM3 (UniProt Q01628) | 0.007 |
| FBXO42 (UniProt Q6P3S6) | 0.025 |
| GNPAT (UniProt O15228) | 0.064 |
| HNRNPK isoform 2 (UniProt P61978) | -0.022 |
| GATD1 (UniProt Q8NB37) | -0.004 |
| GCC2 (UniProt Q8IWJ2) | 0.074 |
